Some of the results follow. The hit rate among all sequences tested is not known here.
Molecular target: furin, P09958
Assay: furin cleavage Z-score vs untreated control; higher = more cleavage, active = 3.5 or more, inactive = 1 or less, 8 variable residues between constant flanks
Procedure: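 Multiplexed peptide-cDNA fusion cleavage assay. 8-mer variable peptides flanked by constant Cys-Ala (N-term) and Ala-Gly-Asn-Ala-Ser-Ala-Ser-Ala (C-term) and conjugated to a cDNA oligonucleotide were bead-immobilised via the N-terminus. They were treated with purified furin at a 1:10 enzyme:substrate ratio in 50 mM HEPES pH 7.5, 1 mM CaCl2, 100 mM NaCl for 7.5, 15 or 30 min. Released cDNA was counted by next-generation sequencing, and log counts versus no-furin controls were lowess-adjusted and converted to robust Z-scores.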

Chain of furin, P09958 (P09958 whole entry): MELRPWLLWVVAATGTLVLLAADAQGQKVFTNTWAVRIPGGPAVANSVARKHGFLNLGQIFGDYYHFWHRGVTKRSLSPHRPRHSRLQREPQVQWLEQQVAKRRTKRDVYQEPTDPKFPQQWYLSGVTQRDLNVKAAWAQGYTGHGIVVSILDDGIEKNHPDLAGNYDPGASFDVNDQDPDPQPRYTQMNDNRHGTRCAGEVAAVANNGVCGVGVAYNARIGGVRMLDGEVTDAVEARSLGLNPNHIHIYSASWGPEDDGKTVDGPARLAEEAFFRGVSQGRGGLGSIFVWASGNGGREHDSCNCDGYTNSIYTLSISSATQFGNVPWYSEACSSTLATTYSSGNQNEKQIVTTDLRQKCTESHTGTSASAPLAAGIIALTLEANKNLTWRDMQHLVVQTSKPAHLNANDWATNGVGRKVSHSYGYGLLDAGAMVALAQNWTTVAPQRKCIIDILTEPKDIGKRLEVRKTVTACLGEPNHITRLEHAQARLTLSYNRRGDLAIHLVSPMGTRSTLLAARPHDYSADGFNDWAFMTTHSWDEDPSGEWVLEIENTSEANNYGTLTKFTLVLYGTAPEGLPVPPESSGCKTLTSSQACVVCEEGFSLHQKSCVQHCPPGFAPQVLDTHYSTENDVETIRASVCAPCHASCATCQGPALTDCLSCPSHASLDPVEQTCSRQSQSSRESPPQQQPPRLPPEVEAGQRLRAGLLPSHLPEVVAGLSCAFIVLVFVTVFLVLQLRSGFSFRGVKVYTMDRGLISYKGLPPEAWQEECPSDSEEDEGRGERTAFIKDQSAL

Sequence	furin cleavage Z-score (7.5 min)	furin cleavage Z-score (15 min)	furin cleavage Z-score (30 min)
CAEVPCHRPLAGNASASA [HC2405]	0.138 (inactive)	-0.494 (inactive)	0.866 (inactive)
CAREQRDVERAGNASASA [FS-2485]	1.98	3.86 (active)	2.52
CAREQRDICEAGNASASA [FS-2658]	0.169 (inactive)	0.317 (inactive)	0.297 (inactive)
CAREQRSNGLAGNASASA [FS-3245]	-0.772 (inactive)	0.724 (inactive)	1.43
CAKVTFDRLQAGNASASA [HC1396]	-1.13 (inactive)	-0.299 (inactive)	-2.04 (inactive)
CASIERVKRQAGNASASA [FS-961]	10.9 (active)	11.9 (active)	7.3 (active)
CAKVIRHKRQAGNASASA [FS-681]	12.7 (active)	12.4 (active)	9.91 (active)
CAKVIDTLTCAGNASASA [HC221]	-1.35 (inactive)	-0.249 (inactive)	-0.555 (inactive)
CASVERIKRQAGNASASA [FS-303]	12.4 (active)	11.8 (active)	10.6 (active)
CADVCCSMSYAGNASASA [HC1991]	-0.0698 (inactive)	-0.573 (inactive)	1.23
CATTDCSGSWAGNASASA [HC1871]	-0.934 (inactive)	-0.299 (inactive)	-0.368 (inactive)
CAEWTTPCSGAGNASASA [HC1968]	-0.833 (inactive)	-0.0659 (inactive)	0.694 (inactive)
CAVVCVSMSYAGNASASA [HC83]	0.357 (inactive)	0.79 (inactive)	-0.758 (inactive)
CARRKRSAALAGNASASA [FS-2371]	10.8 (active)	11.7 (active)	9.76 (active)
CARRKRKGSDAGNASASA [FS-2451]	0.854 (inactive)	2.01	1.02
CARKNRPAGAAGNASASA [FS-1729]	-0.275 (inactive)	-0.752 (inactive)	-0.0808 (inactive)
CARRKRHDIAAGNASASA [FS-3053]	9.56 (active)	8.72 (active)	8.78 (active)
CARRKRSAGAAGNASASA [FS-1779]	11.3 (active)	10.7 (active)	8.77 (active)
CARNHRDAGAAGNASASA [FS-1756]	1.3	0.109 (inactive)	0.263 (inactive)
CASTPCSAALAGNASASA [HC2543]	-1.2 (inactive)	-0.501 (inactive)	0.383 (inactive)
CARRGRSGGAAGNASASA [FS-2227]	-0.325 (inactive)	-0.173 (inactive)	-0.877 (inactive)
CARAQRSAGAAGNASASA [FS-1994]	0.322 (inactive)	0.0646 (inactive)	1.56

Sequence	furin cleavage Z-score (7.5 min)	furin cleavage Z-score (15 min)	furin cleavage Z-score (30 min)
CARTKREAGAAGNASASA [FS-2189]	10.6 (active)	10.5 (active)	7.02 (active)
CAMEVCSQHLAGNASASA [HC1710]	0.136 (inactive)	0.13 (inactive)	-0.0969 (inactive)
CAMEECAQHLAGNASASA [HC21]	-0.625 (inactive)	-0.0837 (inactive)	-0.768 (inactive)
CATLHGPTPLAGNASASA [HC969]	0.77 (inactive)	0.336 (inactive)	-0.402 (inactive)
CARYHRDAGAAGNASASA [FS-1809]	1.33	1.22	0.229 (inactive)
CAEDEREISVAGNASASA [HC1292]	0.521 (inactive)	-0.358 (inactive)	1.28
CARRKRRAPLAGNASASA [FS-2594]	4.11 (active)	6.31 (active)	6.38 (active)
CARRKRHISVAGNASASA [FS-3262]	5.85 (active)	5.59 (active)	7.18 (active)
CARYARKIEPAGNASASA [FS-2847]	0.34 (inactive)	1.98	2.59
CARYARWAGAAGNASASA [FS-1808]	3.25	3.55 (active)	4.67 (active)
CARRQRRVPGAGNASASA [FS-3060]	0.752 (inactive)	1.27	2.47
CAMEECQQHLAGNASASA [HC39]	1.54	0.787 (inactive)	2.55
CALALPQRAYAGNASASA [HC561]	0.0304 (inactive)	1.97	1.07
CAQVVTSTWVAGNASASA [HC2162]	0.38 (inactive)	0.0342 (inactive)	0.112 (inactive)
CAEWVTSTWVAGNASASA [HC2168]	0.00297 (inactive)	0.984 (inactive)	0.871 (inactive)
CAVVCCSISYAGNASASA [HC2044]	0.197 (inactive)	-0.41 (inactive)	-0.348 (inactive)
CARKKRYDRKAGNASASA [FS-2395]	4.56 (active)	7.7 (active)	7.88 (active)
CARKKRADKKAGNASASA [FS-2961]	5 (active)	6.53 (active)	5.44 (active)
CARKKRSTKKAGNASASA [FS-2270]	5.56 (active)	7.13 (active)	6.85 (active)
CARKKRREEKAGNASASA [FS-1828]	-0.326 (inactive)	2.8	0.74 (inactive)
CARKKREKKKAGNASASA [FS-2964]	-0.433 (inactive)	-0.316 (inactive)	0.927 (inactive)
CARKKRATHSAGNASASA [FS-2562]	11.5 (active)	12.2 (active)	9.97 (active)
